The values below come from PubChem BioAssay (Tox21).

Values joined by “and” are separate entries in the source; they are usually repeats but may differ in a detail not shown here. Equal values may be shown once. Records with an inconclusive call do not appear. Entries that show only a call come without a potency. Where a structure was tested more than once in an assay, its records may differ in their call. Active and inactive are the calls of the source. Calls follow the shape of the dose curve; as a rule, active = well fitted activation curve with a large enough effect in the repeat runs; inconclusive = weak or mixed curves; inactive = flat fitted curve, though single readings scatter.
Potency is read from the fitted curve at half-maximal effect.

The experiment in a line: A CellTox Green Cytotoxicity Assay to monitor cytotoxicity in HepG2 cells - 24 hour (AID 1224878). Also: nearly all actives have a fitted effect of over 45% in size. Particulars: CellTox Green fluorescence; series mostly up to 76.8 µM. From the text:
National Center for Advancing Translational Sciences [NCATS]
NIH Chemical Genomics Center [NCGC]
U.S. Environmental Protection Agency [EPA]
National Institutes of Environmental Health Sciences [NIEHS]
National Toxicology Program [NTP]
Cell-based models are critical for drug discovery. Determining the natural cytotoxic effects resulting from test compounds is an essential research activity. A CellTox Green Cytotoxicity Assay to monitor cytotoxicity in real time of continues cell culture during 40 hours of the compound treatment was used to screen Tox21 10K library compounds in HepG2 cells. CellTox Green Cytotoxicity Assay is a nonlytic, homogeneous, biofluorescent method to measure cytotoxicity in cell culture after experimental manipulation. The assay system uses a proprietary asymmetric cyanine dye that is excluded from viable cells but preferentially stains the dead cell's DNA. […] Viable cells produce no appreciable increases in fluorescence. Therefore, the fluorescence signal produced by the binding interaction with dead cell DNA is proportional to cytotoxicity.
The mixture of HepG2 cell suspension and reagents were dispensed at 600cells/6 ul/well in 1536-well tissue culture treated black solid bottom plates using a Multidrop dispenser. After the assay plates were incubated at a 37 C/5% CO2 incubator for 5 hours, 23 nL of compounds dissolved in DMSO, positive and negative controls was transferred to the assay plate by a pintool work station. The plates were incubated at 37 C for 40 hours. The fluorescence intensity were measured at 0h, 8h, 16h, 24h, 32h and 40h time points using ViewLux plate reader during compound treatment.
As for `Nc1ccc([As](=O)(O)O)cc1`, the Potency result was “inactive”. As for `O=C(O)Cc1ccccc1`, the entry is “inactive”.

For `OCc1ccco1`, the Potency result was “inactive”. As for `CCCCC(CC)C(=O)Cl` (stereo not given), the entry is “inactive”; as for `C=CC(=O)OCC(CC)CCCC` (stereo not given), “inactive”; as for `CCCOC(=O)c1ccccc1C(=O)OCCC`, “inactive”. As for `CNCC(O)c1ccc(O)cc1` (stereo not given), the entry is “inactive”; as for `C=CC#N`, “inactive”; as for `O=C(O)COc1ccccc1`, “inactive”. As for `N#Cc1cccc(C#N)c1`, the entry is “inactive”; as for `Oc1c(Br)cc(Br)cc1Br`, “inactive”. Take `CNC(=O)O/N=C(\SC)C(=O)N(C)C`: the Potency entry is “inactive”. As for `C=C(C)C(=O)OCC(CC)CCCC` (stereo not given), the entry is “inactive”. As to `O=[N+]([O-])c1ccc(Cl)cc1`, the Potency result was “inactive”. As for `O=P1(NCCCl)OCCCN1CCCl` (stereo not given), the entry is “inactive”; as for `NNc1ccccc1`, “inactive”; as for `Cc1cccc(N)c1C`, “inactive”. As for `[N-]=[N+]=CC(=O)OC[C@H](N)C(=O)O`, the figure is 24.5 µM (active) and inactive; as for `OCCCCO`, “inactive”; as for `CN(C)NC(=O)CCC(=O)O`, “inactive”. `CNC(=O)O/N=C/C(C)(C)S(C)=O` (stereo not given): the Potency entry is “inactive”.

On to `CC(=O)/C=C/c1ccccc1`, for which the Potency entry was “inactive”. As for `OC[C@@H](O)[C@H]1O[C@@H]2O[C@H](C(Cl)(Cl)Cl)O[C@@H]2[C@H]1O`, the entry is “inactive”.

With `CC(C)CCCCCCOC(=O)c1ccccc1C(=O)OCCCCCCC(C)C`, the Potency result was “inactive”. For `CN1C(=O)CCS(=O)(=O)C1c1ccc(Cl)cc1` (stereo not given), the Potency result was “inactive”. As for `O=C(O)CCCc1ccc(N(CCCl)CCCl)cc1`, the Potency entry is “inactive”. As for `Oc1ccc(Cl)cc1`, the entry is “inactive”; as for `Cc1ccc(N=C=O)cc1N=C=O`, “inactive”; as for `Sc1ccccc1`, “inactive and 43.6 µM (active)”.

On to `COP(=S)(OC)SCN1C(=O)c2ccccc2C1=O`, for which the Potency entry was “inactive”.

Turning to `O=[N+]([O-])c1cc([As](=O)(O)O)ccc1O`, the Potency entry is “inactive”. As for `CCOP(=S)(OCC)Oc1cc(C)nc(C(C)C)n1`, the entry is “inactive”. As for `CN(C)CCC#N`, the entry is “inactive”; as for `COS(=O)(=O)OC`, “inactive”; as for `O=S(=O)(O)OOS(=O)(=O)O`, “inactive”. As for `CSc1nnc(C(C)(C)C)c(=O)n1N`, the entry is “inactive”. For `N#CN=C(N)N`, the Potency result was “inactive”. As for `ClC(Cl)c1ccccc1`, the entry is “inactive”. As for `Nc1nc(N)nc(NC2CC2)n1`, the entry is “inactive”; as for `CCOC(=O)CC(SP(=O)(OC)OC)C(=O)OCC` (stereo not given), “inactive”.
